# Bioassay records: PubChem, National Center for Advancing Translational Sciences (NCATS)
# Only some compounds are listed: those with a hit (about 2.8% of all), similar ones and a draw of the others.
# POLK inh: DNA polymerase kappa (human) inhibition. purified Pol kappa, fluorescent DNA synthesis assay, 10 min. Potency, µM (highest dose often 107 µM), inactives show at the top dose activity, negative = inhibition, most hits filed as inhibitors. 400,000 compounds, 0.53% hits; also: potency is read from the fitted curve at half-maximal effect; % is scaled to controls: 0 for no effect and ±100 for the full control effect
#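 Pol kappa 10 nM + cpd, 15 min RT; start w/ substrate 50 nM final; fluorescence kinetic read, 0 and 10 min. Neg ctrl: buffer, no enzyme.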
# POLH inh: blocks human DNA polymerase eta activity; 390,000 compounds, 1.2% hits; Potency, µM (doses to about 114 µM), for the others: top-dose activity change, negative = inhibition, usual class: inhibitors; recombinant Pol eta, fluorescent DNA replication assay; AID 588591; Q9Y253; also: potency is read from the fitted curve at half-maximal effect; % is scaled to controls: 0 for no effect and ±100 for the full control effect
#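 Fluorescent replication assay: 50 nM final substrate added after a 15 min room-temperature compound preincubation with 10 nM enzyme. Signal taken at 0 min and again at 10 min.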
# Pol iota inh: inhibitors of human DNA polymerase iota. Potency, µM (doses to about 115 µM), without a hit: top-dose activity, negative = inhibition, most hits filed as inhibitors. Pol iota fluorescent replication assay, 10 min. 390,000 compounds, 1% hits; also: potency is read from the fitted curve at half-maximal effect
#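 Fluorescent replication assay read twice, at 0 min and 10 min after adding 50 nM (final) substrate. Enzyme (10 nM) and compounds were first incubated 15 min at room temperature; enzyme-free buffer wells were negative controls.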
# WRN helicase inh: WRN helicase (human) inhibition; 360,000 compounds, 0.46% hits; Q14191; WRN helicase unwinding, fluorescent forked duplex, kinetic; Potency, µM (titrated, usually from 114 µM), without a hit: at the top dose activity change, negative = inhibition, hits mostly inhibitors; AID 651768; also: potency is read from the fitted curve at half-maximal effect; % is scaled to controls: 0 for no effect and ±100 for the full control effect; nearly all actives have a fitted effect of over 55% in size
#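 Kinetic red-fluorescence monitoring (525/598 nm) tracks WRN helicase activity after 100 nM fluorophore-quencher forked duplex and 2 mM ATP are added to 20 nM enzyme pretreated 15 min at room temperature with compound.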
# PI5P4K alpha inh: PI5P4K alpha (human) kinase inhibition; PI5P4Kalpha enzyme, ADP-Glo luminescence, 60 min; stronger effect = lower value; 330,000 compounds, 1.2% hits; max response, %; AID 652105; active = max response of -50% or lower; inconclusive = between -30% and -50%; inactive = -30% or higher; also: value at the top dose of about 77 µM; % is scaled to controls: 0 for no effect and ±100 for the full control effect
# Target sequence (P48426 whole entry, looked up): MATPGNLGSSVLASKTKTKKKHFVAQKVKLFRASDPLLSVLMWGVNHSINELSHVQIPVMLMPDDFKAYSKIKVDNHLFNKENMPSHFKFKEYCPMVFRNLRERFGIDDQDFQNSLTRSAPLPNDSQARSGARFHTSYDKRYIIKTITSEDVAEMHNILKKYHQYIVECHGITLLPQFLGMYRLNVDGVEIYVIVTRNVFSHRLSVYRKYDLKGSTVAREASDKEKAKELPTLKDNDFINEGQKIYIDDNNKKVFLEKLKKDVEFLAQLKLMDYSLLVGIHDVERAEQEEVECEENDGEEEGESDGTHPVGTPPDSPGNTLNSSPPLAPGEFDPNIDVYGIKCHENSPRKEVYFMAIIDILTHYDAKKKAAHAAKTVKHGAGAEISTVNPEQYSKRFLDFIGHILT
#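 Controls without substrate or without enzyme flank wells where PI5P4Kalpha converts substrate using 5 microM ATP (final). Incubation lasts 60 minutes at room temperature; ADP formed is read by ADP-Glo luminescence.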
# POLB inh: blocks human DNA polymerase beta activity | P06746 | Pol beta primer extension/strand displacement, fluorescence kinetic | Potency, µM (titrated, usually from 114 µM), without a hit: top-dose activity change, negative = inhibition, usual class: inhibitors | 340,000 compounds, 1.3% hits | AID 485314; also: potency is read from the fitted curve at half-maximal effect; % is scaled to controls: 0 for no effect and ±100 for the full control effect
#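 Curves were derived by four-parameter Hill fits of normalized qHTS data. The kinetic fluorescent primer-extension read was taken at 0 and 10 min after 50 nM substrate, following a 15 min room-temperature preincubation of 10 nM enzyme with compounds.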
# * marks the source's active call; other numbers are inactive results; ? = inconclusive; · = no result given; ! = a repeat was not active; [ ] = another dose, or the depositor's remark. Unless noted, calls follow the shape of the dose curve; as a rule, active = well fitted curve in the direction sought with a large enough effect; inconclusive = small, poorly fitted or top-dose-only effect, or another doubt; inactive = no such curve, though single readings can be large; an effect the other way counts as inactive or inconclusive.
SMILES,POLK inh,POLH inh,Pol iota inh,WRN helicase inh,PI5P4K alpha inh,POLB inh
O=C(N/N=C/c1ccc([N+](=O)[O-])o1)c1cn(-c2ccccc2)nc1-c1ccc(Cl)cc1,-7%,8%,-7%,8%,-10,?
O=C(Nc1nc(-c2ccccc2)cs1)c1ccccc1NS(=O)(=O)c1ccc(F)cc1,-12%,50µM*,-25%,-4%[11.6 µM],-16,45µM*
Oc1ccc2c(c1)OCC1(O)Cc3cc(O)c(O)cc3C21 (centres undefined),32µM*!,18µM*,41%,8.9µM*,-88*,·
O=C(Nc1ccc([N+](=O)[O-])cc1)c1ccccc1F,0%[60.1 µM],-11%,-4%,-4%,9,31%
O=C1c2cccc3c(O)ccc(c23)C(=O)N1c1ccc(Cl)cc1,-26%,-18%,?,?,?,-24%
CCn1c(C)c(CS(=O)(=O)c2ccccc2)[nH]c1=O,-5%,4%,?,18µM*,3,60%
COc1cc2c(cc1OC)CN(Cc1nc3ccsc3c(=O)[nH]1)CC2,?,18µM*,?,-35%,-26,?
O=C(O)c1ccc(-c2nc(-c3ccccc3)c(-c3ccccc3)[nH]2)cc1,0%,-17%,73%,40µM*,-6,39%
CCn1c(C(=O)N2CCC(C(=O)N3CCN(c4ccc(OC)cc4)CC3)CC2)cc2sccc21,-5%,-7%,4%,·,·,2%
N#Cc1c(-c2cccc(Cl)c2)[nH]c(=S)[nH]c1=O,-10%,-15%,12%,-3%,-77*,-15%
COc1ccc(-c2csc(NC(=O)CSc3nc(C)nc4sc(C(=O)O)c(C)c34)n2)cc1,32µM*,22µM*,?,?,?,7.1µM*
O=C(NC1CC1)c1ccc2nc(-c3ccco3)c(-c3ccco3)nc2c1,22µM*,·,10µM*,·,·,·
C/C=C/C(=O)N1CC2(CC(c3cccc(NC(=O)CC)c3)=NO2)C[C@H]1C(N)=O (some centres undefined),-5%,-6%,-9%,-15%,-1,-28%
O=c1c2sc3ccccc3c2n(Cc2ccccc2F)c(=O)n1Cc1ccccc1,-7%,-8%,7%,·,·,-18%
O=C(NCCc1ccccc1)c1c(O)c2cccc3c2n(c1=O)CC3,-5%,22%,-1%,-9%,3,1%
CCOc1ccc(NC(=O)CSc2nc(NS(=O)(=O)c3ccc(C)cc3)cc(=O)[nH]2)cc1,40µM*,-18%,22µM*,1%[11.6 µM],-8,3%
CCOC(=O)c1ccc(NC(=O)CSCc2ccco2)cc1,?,?,25µM*,?,·,?
COCc1cc(C)nc2sc3c(=O)n(-c4cc(C)ccc4C)nnc3c12,2%,6%,-4%,·,·,21%
CCC(=O)N1c2ccccc2CC1C(=O)NCCc1ccc(OC)cc1OC (centres undefined),-9%[60.1 µM],6%,-11%,·,·,-6%
Cc1cc(=O)n(CC(=O)N2CCN(c3ccc(F)cc3)CC2)c2c1c(C)nn2C,0%,-5%,34%,·,·,-12%
CC(C)Oc1ccccc1C1C=C(C(=O)O)Nc2ncnn21 (centres undefined),-20%,-5%,-16%,·,·,1%
COc1ccc(NC(=O)CCn2cccn2)cc1OC,-5%[60.1 µM],-16%,25%,·,·,12%
Cc1ccn2c(=S)[nH]nc2c1,·,-4%,·,4%,-78*,·
O=c1c(O[C@@H]2O[C@H](CO)[C@@H](O)[C@H](O)[C@H]2O)c(-c2ccc(O)cc2)oc2cc(O)cc(O)c12,-25%,4%,?,-8%,1,·
COc1ccccc1CN(Cc1cc2cc3c(cc2[nH]c1=O)OCCO3)Cc1nnnn1Cc1ccco1,?,32µM*,?,-7%,·,14µM*
O=c1cc(CCl)nc2sc3ccccc3n12,?,50µM*,35µM*,-5%[11.6 µM],-26,?
O=C(NC1CC(=O)N(c2ccccc2)C1)c1ccc(S(=O)(=O)N2CCCC2)cc1 (centres undefined),0%[60.1 µM],-12%,12%,·,·,5%
